Source: PubChem
TGFb inhibitor: qHTS for Inhibitors of TGF-b; HepG2 CAGA-GFP TGF-b/SMAD3 reporter, GFP fluorescence, 18 h; TGF-beta stimulated, 500 pg/mL final; Potency, µM (top dose mostly 46.1 µM), for the others: top-dose activity, negative = inhibition, hits mostly inhibitors; 410,000 compounds, 1.2% hits; note: potency is the fitted concentration of half-maximal effect; % is set by controls: 0 for no effect and ±100 for the full control effect; nearly all actives have a fitted effect of over 65% in size
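First, reporter cells (HEPG2 CAGA-GFP) rested 2 h at 37 degrees C. Next, compounds were pinned in and TGF-beta added to 500 pg/mL final. After 18 h, GFP was imaged per cell and summed per well.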
DT40 TDP1 no CPT: qHTS for Inhibitors of human tyrosyl-DNA phosphodiesterase 1 (TDP1): qHTS in cells in absence of CPT. AID 686978, 2013. Potency, µM (titrated, usually from 46.2 µM), for inactives: top-dose activity change, negative = growth inhibition, actives largely listed as inhibitors. DT40 Tdp1-/- hTDP1 cells, no CPT, ATP luminescence, 48 h. 420,000 compounds, 15% hits; note: potency is the fitted concentration of half-maximal effect; % is set by controls: 0 for no effect and ±100 for the full control effect; nearly all actives have a fitted effect of over 55% in size
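Readout: luminescence from CellTiter-Glo after 30 min in the dark at RT. Cells: DT40 Tdp1-/- with stable hTDP1, 400/well. Exposure: compounds alone, ≥48 hr, 37 °C.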
TDP1 block: qHTS Assay for Inhibitors of Tyrosyl-DNA Phosphodiesterase (TDP1); recombinant TDP1, AlphaScreen DNA substrate cleavage; Tyrosyl-DNA phosphodiesterase 1 (Homo sapiens), Q9NUW8; 350,000 compounds, 0.28% hits; AID 485290, 2010; Potency, µM (titrated, usually from 130 µM), for inactives: at the highest dose activity change, negative = inhibition, hits mostly inhibitors; note: potency is the fitted concentration of half-maximal effect; % is set by controls: 0 for no effect and ±100 for the full control effect; nearly all actives have a fitted effect of over 40% in size
Target sequence (Q9NUW8 whole entry, looked up): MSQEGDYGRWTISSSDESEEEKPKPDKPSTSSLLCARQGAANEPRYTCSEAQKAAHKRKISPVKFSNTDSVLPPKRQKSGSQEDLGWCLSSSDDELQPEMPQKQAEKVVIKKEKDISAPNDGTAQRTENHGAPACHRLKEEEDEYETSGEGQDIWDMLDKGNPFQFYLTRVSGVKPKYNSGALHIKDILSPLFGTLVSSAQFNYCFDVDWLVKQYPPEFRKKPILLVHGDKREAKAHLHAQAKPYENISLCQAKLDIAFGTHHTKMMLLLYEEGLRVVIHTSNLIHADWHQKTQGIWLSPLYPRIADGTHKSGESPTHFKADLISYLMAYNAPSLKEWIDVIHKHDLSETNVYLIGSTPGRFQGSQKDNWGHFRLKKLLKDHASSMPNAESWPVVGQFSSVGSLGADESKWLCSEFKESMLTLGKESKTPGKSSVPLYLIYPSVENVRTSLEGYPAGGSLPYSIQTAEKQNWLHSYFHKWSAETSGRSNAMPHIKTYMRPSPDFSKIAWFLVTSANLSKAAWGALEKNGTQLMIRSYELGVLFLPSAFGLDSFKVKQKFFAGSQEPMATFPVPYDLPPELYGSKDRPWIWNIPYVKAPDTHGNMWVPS
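AlphaScreen read-out: signal falls as enzyme removes the 3' tyrosine-FITC from a 5'-biotinylated DNA oligo (15 nM, 5 min, RT). Enzyme was E. coli-made recombinant Tdp1 at 1 nM, exposed to compound for 15 min beforehand; beads 10 ug/ml, 10 min.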
HepG2 tox: qHTS for Inhibitors of TGF-b: Cytotox Counterscreen. Potency, µM (highest dose often 46.1 µM), inactives show at the highest dose activity change, negative = cytotoxicity, hits mostly cytotoxic. HepG2 CAGA-GFP viability, ATP luminescence, 18 h. AID 588856, 2011. 410,000 compounds, 0.76% hits; note: potency is the fitted concentration of half-maximal effect
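HepG2 CAGA-GFP cells (1000/well, DMEM with 1% FBS) received compound, then TGF-beta at 500 pg/mL final, and were incubated 18 hours at 37 degrees C. Viability was read by CellTiter-Glo luminescence. Media-only wells were set as complete cell-killing and DMSO as no toxicity.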
IL-1B inflam inh: qHTS for Inhibitors of Inflammasome Signaling: IL-1-beta AlphaLISA Primary Screen; 360,000 compounds, 4.7% hits; AID 743279, 2014; THP-1 LPS/ATP IL-1B secretion, AlphaLISA, 16 h; hits give low values; activity change, % at 57.5 µM; in the data active = activity change below about -50%; inconclusive = mostly about -30% to -49%; note: % is set by controls: 0 for no effect and ±100 for the full control effect
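Secreted IL-1B measured by AlphaLISA bead assay after 16 h compound exposure of THP-1 cells; compounds (final up to 57.5 uM) added 1 h before LPS (250 ng/mL) and ATP (1.25 mM) stimulation; lower signal means less secretion.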
TDP1 cell CPT: qHTS for Inhibitors of human tyrosyl-DNA phosphodiesterase 1 (TDP1): qHTS in cells in presence of CPT | Potency, µM (doses to about 46.2 µM), inactives show at the top dose activity change, negative = growth inhibition, actives largely listed as inhibitors | chicken DT40 Tdp1-/-;hTDP1 cells + 20 nM CPT, ATP luminescence, 48 h | 420,000 compounds, 12% hits | AID 686979, 2013; note: potency is the fitted concentration of half-maximal effect; % is set by controls: 0 for no effect and ±100 for the full control effect; nearly all actives have a fitted effect of over 55% in size
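Chicken DT40 Tdp1-/- cells stably complemented with human TDP1 were seeded at 400 cells/well in medium containing 20 nM camptothecin, exposed to pin-transferred compounds, and grown at 37 °C for at least 48 hr. Viability was read as ATP luminescence.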
Active calls of the source: *; u = inconclusive; x = not tested or not shown; [ ] = another dose, or the depositor's remark. This is a sample that favours compounds with a hit; in the whole collection about 18% have one here. Unless noted, calls come from the whole dose curve; as a rule, active = well fitted curve in the direction sought with a large enough effect; inconclusive = small, poorly fitted or top-dose-only effect, or another doubt; inactive = no such curve, though single readings can be large; an effect the other way counts as inactive or inconclusive.

SMILES	TGFb inhibitor	DT40 TDP1 no CPT	TDP1 block	HepG2 tox	IL-1B inflam inh	TDP1 cell CPT
COCCn1c(SCC(=O)Nc2cc(C)on2)nc2c([nH]c3ccccc32)c1=O	-8.0%	u	x	-8.6%	21.4	u
CCN1CCN(CCCNC(=O)c2ccc3c(c2)sc2nc(-c4ccc(C)cc4)cn23)CC1	-89.7%	1.3µM*	-2.6%	-98.9%	x	1.3µM*
Cc1cccc(N2CCN(CCCNC(=O)Cn3ncc4c([nH]c5ccccc54)c3=O)CC2C)c1 (stereo not drawn)	0.5%	18.4µM*	2.5%	-33.2%	x	u
Cc1cccc(Nc2nnc(SCC(=O)Nc3ccccc3[N+](=O)[O-])s2)c1	u	16.4µM*	6.5%	-50.6%	7.3	u
Cc1cccn2c(=O)c(C=C(C#N)C#N)c(N3CCN(c4cccc(Cl)c4)CC3)nc12	55.4%	u	x	7.3%	-74.8*	-19.6%
Cc1cc(C)n(CCc2nc3c4ccccc4nc(N4CCN(c5ccc(F)cc5)CC4)n3n2)n1	-12.2%	-12.4%	1.0%	5.2%	x	-7.9%
COc1ccc(OC)c(NC(=O)Nc2ccc(Cl)cc2)c1	u	-26.8%	4.0%	-34.1%	-65.7*	-22.4%
COC(=O)C1=C(C)N(c2cc(Cl)cc(Cl)c2)C(=O)C1	-18.8%	8.2µM*	1.0%	-17.3%	-27.0	7.31µM*
COc1cc(CNCc2cc(OC)c(OC)c(OC)c2)cc(OC)c1	-29.6%	23.1µM*	x	-0.9%	1.9	13µM*
COc1ccc(Cn2c(=O)sc3ccccc3c2=O)cc1	-22.1%	-22.8%	x	-11.8%	12.9	1.4%
COC(=O)CC(=O)CSc1nc2c(cc1C#N)CCC2	4.0%	u	-3.3%	0.5%	8.5	18.4µM*
COc1cc(NC(=O)c2ccc([N+](=O)[O-])o2)ccc1NC(=O)c1cccs1	u	3.66µM*	5.1%	-104.9%	-90.1*	2.31µM*
CC1(c2ccc3noc(-c4ccccc4)c3c2)OCCO1	3.6%	u	9.5%	-17.8%	u	-1.1%
COc1ccc(OC)c(CCNC(=O)CCCn2c(=O)c3cccn3c3ccc(F)cc32)c1	3.0%	9.2µM*	1.3%	1.3%	x	18.4µM*
CCOC(=O)C1=C(C)N=C2SC(C(=O)OC)=CC(=O)N2C1c1ccc(F)cc1 (stereo not drawn)	u	u	9.3%	-9.3%	-60.8*	u
CCCCOc1cccc(C(=O)Nc2sc3c(c2C(=O)OCC)CCCC3)c1	-16.8%	-8.0%	3.8%[2.28 µM]	-9.5%	x	-3.5%
Oc1oc(-c2ccccc2)nc1/C=N/c1nccs1	9.4%	-0.8%	4.2%	0.8%	1.6	-24.3%
CCCN(CCC)CCCNC(=O)C1CCN(S(=O)(=O)c2cccc3nsnc23)CC1	u	5.7%	0.7%	3.8%	1.3	8.5%
O=C(COC(=O)c1cnccn1)NC1CCCc2ccccc21 (stereo not drawn)	7.2%	11.0%	-0.4%	-0.9%	3.8	-8.8%
O=C(O)Cn1nnc(-c2ccccc2)c1COc1ccccc1	24.5%	-6.2%	x	1.9%	8.4	-0.8%
CCN(CC)CCn1c(NCc2nc3ccccc3n2Cc2ccccc2)nc2ccccc21	u	u	7.0%	-51.9%	-58.6*	u
Cc1[nH]c(=O)c(C#N)c(C)c1CCC(=O)NCc1cccc(C(F)(F)F)c1	-8.0%	3.5%	-5.4%	-10.6%	-9.5	-0.8%
Cc1ccccc1CNC(=O)Cn1cc2c(n1)-c1c(oc(C(=O)N3CCCC3)c1C)CC2	-58.3%	u	7.7%	-9.1%	x	u
COc1cc(-c2c(NC(=O)c3ccco3)oc3c(C)cccc3c2=O)cc(OC)c1OC	-1.5%	18.4µM*	4.1%	0.0%	8.0	-27.4%
O=C(c1ccc2c(c1)N(Cc1cccc(F)c1)C(=O)c1ccccc1S2)N1CCCC1	u	u	0.0%	-30.1%	x	20.6µM*
SMILES	TGFb inhibitor	DT40 TDP1 no CPT	TDP1 block	HepG2 tox	IL-1B inflam inh	TDP1 cell CPT
O=C(CCN1CCC(c2cccs2)=N1)c1cccs1	u	5.17µM*	5.7%	-99.3%	-8.7	5.8µM*
CN(Cc1ccc(Br)cc1)CC(O)COc1cccc(Br)c1 (stereo not drawn)	u	u	6.3%	-30.8%	-93.2*	u
CC(C)C(N)c1csc(Nc2cc(Oc3ccccc3)ncn2)n1 (stereo not drawn)	-16.1%	u	x	-15.5%	-90.9*	u
COc1ccc(NC(=O)c2oc3ccc(S(=O)(=O)N(C)C4CCCCC4)cc3c2C)cc1Cl	-18.6%	5.8µM*	2.6%	-10.3%	x	9.2µM*
CCC(C(=O)Nc1ccc(C(=O)O)cc1NC(=O)C(CC)c1ccccc1)c1ccccc1 (stereo not drawn)	2.8%	-7.6%	x	-4.7%	-1.3	4.0%
CCN1C(=O)c2ccccc2S(=O)c2ccc(C(=O)NCc3ccccc3OC)cc21 (stereo not drawn)	-0.7%	23.1µM*	0.0%	-17.2%	x	u
Cc1ccc(-n2nc(C)c3c(C)cc(=O)n(CC(=O)Nc4cccc(C)c4C)c32)cc1	-5.5%	1.16µM*	8.4%	3.6%	x	-8.5%
O=C(OCC#CCSc1nnc(-c2cccc3ccccc23)o1)c1cc2ccccc2s1	x	x	-4.1%	x	x	x
CC1CCN(C(=O)CSCC(=O)O)CC1	16.8%	3.9%	-4.8%	6.3%	20.7	1.2%
Cc1cc(C(F)F)n2nc(C(=O)Nc3ccc(F)c(Cl)c3)nc2n1	u	u	-1.1%	-42.9%	x	-20.1%
COc1ccc(Nc2cc3n(c(=O)n2)CCc2cc(OC)c(OC)cc2-3)c(C)c1	4.5%	14.6µM*	x	-3.1%	0.0	u
COC(=O)[C@H](CC(C)C)NS(=O)(=O)c1ccc(F)cc1Br	-0.7%	u	x	-17.1%	27.0	-19.4%
CCN1C/C(=C/c2ccc(N3CCOCC3)cc2)C(=O)/C(=C/c2ccc(N3CCOCC3)cc2)C1	7.4%	u	5.5%	-39.9%	-103.4*	u
